In PubChem BioAssay AID449762 (Southern Research Specialized Biocontainment Screening …, 2010):
About 1,900 (0.58%) of roughly 330,000 compounds were called active. Inconclusive results (about 4%) are left out. Not all results are given here. Potency and affinity values are given separately. Values without a mark were called inactive. Cut-off read from the data, not from the text of the source: inconclusive = inhibition above about 70% without an active follow-up result; inactive = below that.

Assay: M. tuberculosis growth inhibition, HTS (AID 449762);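 note: bacterial growth assessed after seven days of incubation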
Conditions: M. tuberculosis H37Rv growth inhibition, 7H9 media; at 25 µM; hits give high values

Compound | inhibition [%]
CCN(C(=O)c1cc(Cl)ccc1OC)c1ccccc1 | -7.73
CCOC(=O)C1=C(C)C(c2cccc(Oc3ccccc3)c2)NC(=S)N1 (stereo not given) | 10.7
COc1ccc(-c2csc(NS(=O)(=O)c3ccc([N+](=O)[O-])cc3)n2)cc1 | 1.1
COc1ccc(-c2nc(-c3ccccn3)ncc2S(C)(=O)=O)cc1 | -1.3
Cc1ccccc1-n1c2nc(=O)n(C)c(=O)c-2cc2ccccc21 | 0.96
c1ccc(-c2nccc(-c3ccco3)n2)nc1 | 58.2
Cc1ccc(-n2c3nc(=O)n(C)c(=O)c-3cc3ccccc32)cc1 | 10.4
Cc1ccc(NC(=O)CSc2nc(=O)n(CCN3CCOCC3)c3c2CCCC3)cc1 | -2.61
CCCS(=O)(=O)N1CCC(C(=O)NCCc2ccccc2)CC1 | 4.73
CCc1cc(C(=O)Cc2ccccn2)c(O)cc1O | -1.89
CCc1cc(/C(Cc2ccccn2)=N\O)c(O)cc1O | -0.69
CC(/C=C/c1ccc(C)o1)=C\C(=O)O | 8.65
CC(/C=C\c1ccccc1)=C/C(=O)O | -1.86
N#CC(C(=O)O)=C1CCCC1 | -4.52
COc1ccc(COc2cc(-c3cccc(OC)c3)nc3ccc(NC(=O)c4ccc(Cl)cc4)cc23)cc1 | 56.2
COc1ccc(COc2cc(-c3cccc(OC)c3)nc3ccc(NC(=O)c4ccc(N(C)C)cc4)cc23)cc1 | -16.9
O=C(NC1CCN(S(=O)(=O)c2ccccc2F)CC1)c1ccco1 | -8.86
COc1cccc(NC(=O)CN(C)C(=O)C2CC3C=CC2C3)c1 (stereo not given) | 0.94
CCN(c1ccccc1)S(=O)(=O)c1ccc(Cl)c(NC(=O)CNCc2ccccc2OC)c1 | -4.74
NS(=O)(=O)c1cccc(NC(=O)COc2ccc([N+](=O)[O-])cc2)c1 | -1.48

Compound | inhibition [%]
O=C(NCc1ccc(F)cc1)C1(S(=O)(=O)c2ccc(Cl)cc2)CC1 | -0.39
COc1ccccc1/C=C1\N=C(C(C)(C)C)OC1=O | 7.56
CN(C)c1ccc(C=C2C(=O)OC(C)(C(C)(C)C)OC2=O)cc1 (stereo not given) | 0.2
CC(C)Cn1c(NCCN(C)C)nc2c1c(=O)[nH]c(=O)n2C | -4.76
CCNc1nc2c(c(=O)[nH]c(=O)n2C)n1CC(C)C | -9.92
Cc1c(Cl)cccc1NC(=O)CSc1nnnn1C | 1.96
CC(C)Oc1ccc(C(CCNCc2ccc(O)cc2)c2ccccc2)cc1 (stereo not given) | 62.7
COc1ccc(C(CCNCc2ccc(N(C)C)cc2)C(C)C)cc1 (stereo not given) | 10.7
CSc1ccc(CCNC(=O)c2cc(C)nn2-c2ccccc2)cc1 | 3.36
COc1ccc(NC(=O)CCNC(=O)c2ccccc2)cc1S(N)(=O)=O | -4.86
CC(=O)c1ccc(COC(=O)c2cc3ccccc3oc2=O)cc1 | 13.6
CCOC(=O)c1cc2ccc(OC)cc2oc1=O | 14
COC(=O)c1ccc(COC(=O)c2cc3ccccc3oc2=O)cc1 | 15.8
CCOC(=O)c1cc2c(ccc3ccccc32)oc1=O | 52.8
O=C(/C=C/c1ccccc1)N1c2ccccc2Sc2ccc(C(F)(F)F)cc21 | 25.3
COc1cccc(-n2c(CN3CCN(c4ccccn4)CC3)nc3ccc([N+](=O)[O-])cc3c2=O)c1 | -0.01
COc1ccc(NC(=O)CSc2nc3c(c(=O)n2-c2ccc(C)cc2)SCC3)c(OC)c1 | -1.52
Cc1ccccc1C(=O)NCCCNC(=O)c1cnccn1 | 4.01
COc1ccc(CCNC(=O)CNS(=O)(=O)c2cccs2)cc1OC | -11.3
CCOc1ccc(S(=O)(=O)NC(Cc2cnc[nH]2)C(=O)O)cc1 (stereo not given) | -6.37

Compound | inhibition [%]
C=CC(=O)Nc1cccc(Oc2ncnc3[nH]cc(-c4cnc5ccccc5c4)c23)c1 | 1.76
CC(=O)Nc1cccc(OCC(=O)Nc2ccc(F)cc2)c1 | -11.2
Cc1ccc(NC(=O)COC(=O)Cn2cnc3ccccc32)c(C)c1 | 5.43
O=[N+]([O-])/C=C/c1cn(Cc2ccc(Cl)cc2)c2ccccc12 | 3.28
Cc1cccc(Cn2cc(/C=C/[N+](=O)[O-])c3ccccc32)c1 | -0.16
COc1cc(CN(CC2CCCO2)C(=O)c2cccs2)cc(OC)c1OC (stereo not given) | 1.89
NC(=O)C1CC(=O)N(c2ccc(OCc3ccccc3Cl)cc2)C1 (stereo not given) | 7.94
CC(C)Oc1ccc(N2CC(C(=O)Nc3ccccn3)CC2=O)cc1 (stereo not given) | 10.3
CCOc1ccc(N2CC(C(=O)Nc3ccccn3)CC2=O)cc1 (stereo not given) | 12.2
O=C(O)C1CC(=O)N(c2ccc(OCc3ccccc3Cl)cc2)C1 (stereo not given) | 35.8
O=C(OCc1ccccc1Cl)C1CC(=O)N(Cc2ccco2)C1 (stereo not given) | 5.47
COc1ccc(COC(=O)C2CC(=O)N(Cc3ccc(C)cc3)C2)cc1 (stereo not given) | 16.4
O=C(COC(=O)c1ccc(Cl)nc1)NNC(=O)c1ccc(Cl)cc1 | 5.61
O=C(NCCC1=CCCCC1)c1cc(S(=O)(=O)N2CCOCC2)c(Cl)cc1Cl | 2.93
CCc1ccccc1N(CC(=O)NCC1CCCO1)C(=O)CCC(=O)Nc1cc(C)on1 (stereo not given) | -3.22
COc1ccc(OC)c(S(=O)(=O)N2CCC(C(=O)Nc3cc(C)ccc3C)CC2)c1 | -10.6
Cc1ccccc1C1C(C#N)=C2N=C(N)c3ccccc3N2C2=C1C(=O)CCC2 (stereo not given) | 6.31
CCOC(=O)/C(=N\Nc1ccc(C(C)=O)cc1)c1csc(Nc2ccccc2)n1 | -1.99
CCOC(=O)/C(=N\Nc1ccccc1)c1csc(Nc2ccc(C)cc2)n1 | 7.86
Cc1ccc(NC(=O)CN(C)C(=O)c2ccc3[nH]c4c(c3c2)CC(C)CC4)cc1 (stereo not given) | -5.07
